# Assay outcomes: PubChem BioAssay, several laboratories
# HTR5A ag – counter-screen for OPRM1-OPRD1 agonists: human HTR5A agonism | P47898 | HTR5A agonist assay, luminescence, cell-based | activation, % at 9.3 µM | hit rate 0.61% among 340,000; in the data active = activation mostly above about 9.5%, no sharp cut-off; inactive = mostly below about 7.6%;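 note: 0% = cells with vehicle only and 100% = reference agonist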
# Target sequence (P47898 whole entry, looked up): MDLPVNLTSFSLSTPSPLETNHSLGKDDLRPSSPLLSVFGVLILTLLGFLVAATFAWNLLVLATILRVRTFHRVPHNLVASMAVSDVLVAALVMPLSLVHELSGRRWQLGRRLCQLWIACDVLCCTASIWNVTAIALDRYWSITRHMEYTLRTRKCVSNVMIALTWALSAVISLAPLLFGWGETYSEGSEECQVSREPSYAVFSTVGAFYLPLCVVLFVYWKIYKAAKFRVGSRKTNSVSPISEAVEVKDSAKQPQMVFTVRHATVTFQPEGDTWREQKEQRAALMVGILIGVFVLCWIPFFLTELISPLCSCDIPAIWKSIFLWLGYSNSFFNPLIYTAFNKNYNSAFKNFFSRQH
# OPRM1-OPRD1 inv – inverse agonist of human OPRM1-OPRD1 heterodimerization | P35372+P41143 | cell-based MOR-DOR heterodimer luminescence, inverse agonism | inhibition, % at 9.3 µM | hit rate 0.21% among 340,000; in the data active = inhibition above about 22%, passing the limit was not always enough;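 note: 0% = cells with DMSO and 100% = wells without cells with DMSO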
# OPRM1-OPRD1 ag – OPRM1-OPRD1 heterodimerization agonism | P35372+P41143 | cells, luminescence | activation, % at 9.3 µM | AID 504326 | hit rate 0.3% among 340,000; in the data active = activation above about 18%;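 note: 0% = vehicle-treated cells and 100% = reference agonist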
# HTR5A inv ag – inverse agonist of human HTR5A in OPRM1-OPRD1 counter-screen; P47898; HTR5A cell line, luminescence, inverse agonism; inhibition, % at 9.3 µM; hit rate 0.083% among 340,000; in the data active = inhibition mostly above about 23%, no sharp cut-off; inactive = mostly below about 18%;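 note: 0% = cells with DMSO and 100% = no-cell wells with DMSO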
# Bfl-1 A1 inh – inhibitors of the anti-apoptotic protein A1, read as caspase activation; MEF A1-2A-BIM cells, Caspase-Glo 3/7 luminescence, 3 h; percent of clofoctol response, vehicle zero; caspase activation, % (concentration not given with the values); hit rate 0.066% among 330,000; AID 2462;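 active = over half of replicate activation scores above 10%, or exactly half above 10 with the replicate mean above 10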
# OPRM1-D1 inv cf – confirmation of human OPRM1-OPRD1 heterodimerization inverse agonists. shares compounds with OPRM1-OPRD1 inv. cells expressing OPRM1/OPRD1 heterodimer, luminescence. inhibition, % at 9.3 µM. hit rate 20% among 580. AID 504900; in the data active = inhibition above about 32%;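 note: 0% = cells with DMSO and 100% = wells lacking cells with DMSO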
# HTR5A inv count – HTR5A inverse agonism, opioid heterodimer counter-screen; shares compounds with OPRM1-OPRD1 inv; HTR5A-expressing cells, luminescence; inhibition, % at 9.3 µM; 580 tested, under 10 active; AID 504914; call rule not given here;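 note: 0% = cells with DMSO and 100% = no-cell wells with DMSO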
# Starred values were filed as active, the others as inactive; i = inactive; x = no result shown. Compounds with a hit are over-represented: about 1.1% of the library has one in this group of screens.
SMILES,HTR5A ag,OPRM1-OPRD1 inv,OPRM1-OPRD1 ag,HTR5A inv ag,Bfl-1 A1 inh,OPRM1-D1 inv cf,HTR5A inv count
[O-]/[N+](=C\c1ccccc1)[C@@H]1CCCC[C@@H]1/[N+]([O-])=C/c1ccccc1,4,37*,-9,3,-1,18,4
Cc1cc(C)c(C#N)c(SCC(=O)c2ccccc2)n1,5,12,-2,-3,1,x,x
COCc1cc(C)nc2sc(C(=O)N3CCCCC3)c(N)c12,1,39*,-7,11,0,i,13
C(=C\c1nccc2c1[nH]c1ccccc12)/c1ccccc1,4,-6,1,-16,-1,x,x
COc1cc(C(C)=O)ccc1OCc1cn(CC(=O)c2ccc(O)cc2)nn1,-2,32*,-7,9,x,i,-25
Cn1ccnc1Sc1cc(NCCCO)c([N+](=O)[O-])c2nonc12,-6,37*,-7,27,0,4,-2
O=C(CSc1nc2c([nH]c3ccccc32)c(=O)n1-c1ccccc1)NCC1CCCO1 (centres undefined),-15,51*,-9,29,0,22,-9
CN(C(=O)c1ccc(NC(=O)Cc2cccc(NC(=O)C3CCCN(C(=O)C4CCC4)C3)c2)cc1)C1CCCC1 (centres undefined),3,11,-2,-8,1,x,x
COc1cccc(-n2nc(C#N)c(Cl)cc2=O)c1,-5,28*,-5,14,x,-2,17
Cc1cccc2c1N(CCOc1ccccc1Cl)C(=O)C2=O,0,34*,-6,1,1,-1,-7
COC(=O)c1ccc(Nc2cc(C)nc3nc(C)nn23)cc1,0,13,-3,-1,-1,x,x
O=C(c1ccc(Cl)c(S(=O)(=O)N2CCOCC2)c1)N1CCN(c2ccccn2)CC1,-1,14,-4,-8,0,x,x
C=CCNC(=O)c1onc(CSc2ccccc2)c1C(=O)NCC=C,-2,0,0,17,0,x,x
CCc1cc(CNC(=O)c2ccc3nc(Cc4ccc(OC)c(OC)c4)oc3c2)on1,1,7,-1,-2,-1,x,x
CCOC(=O)CS(=O)(=O)c1nc(-c2ccc(F)cc2)cc(C(F)(F)F)n1,-2,24,-5,24,1,x,x
CC(C(=O)OCC(=O)c1cccc([N+](=O)[O-])c1)N1C(=O)C2C3CCC(C3)C2C1=O (centres undefined),-4,54*,-7,11,1,17,6
Cc1ccc(C(=O)COC(=O)CNC(=O)Cc2ccccc2)cc1[N+](=O)[O-],-6,57*,-14,29,1,-46,-25
O=C1C2=C(NC(=S)NC2c2ccc(Cl)cc2)NC(c2ccc(Cl)cc2)N1c1ccc(Cl)cc1 (centres undefined),12,-21,3,-31,1,x,x
CC(=O)Nc1cccc(C(=O)OCC(=O)c2ccc(S(=O)(=O)N3CCCCC3)cc2)c1,-7,47*,-9,18,0,49*,15
Cc1ccccc1N=C1C(=O)Nc2ccccc21,-2,56*,-11,6,x,-128,5
O=C(CNC(=O)c1ccco1)OCC(=O)c1ccc(Cl)cc1Cl,-4,44*,-8,12,0,-20,-21
COCCN(C(=O)c1cc(-c2ccccc2Cl)nc2ccccc12)c1c(N)n(CC(C)C)c(=O)[nH]c1=O,-1,16,-4,5,x,x,x
O=C(Nc1ccccc1N1CCOCC1)c1cccc(F)c1,0,9,-2,-1,3,x,x
O=c1c2cc(Cl)ccc2[nH]c(=S)n1Cc1ccccn1,-9,72*,-12,23,0,55*,10
CC(C)(C)C1CCC(C(=O)OCC(=O)Nc2ccc3[nH]c(=O)[nH]c3c2)CC1 (centres undefined),2,3,-1,-5,-1,x,x
SMILES,HTR5A ag,OPRM1-OPRD1 inv,OPRM1-OPRD1 ag,HTR5A inv ag,Bfl-1 A1 inh,OPRM1-D1 inv cf,HTR5A inv count
CSc1nnc2c(n1)OC1(Nc3ccccc3-2)C(=O)Nc2ccccc21 (centres undefined),-5,53*,-11,-1,-1,-21,-6
Cc1ccc(-c2nc(CNC(=O)c3cc(C)on3)cs2)cc1,3,11,-2,5,-1,x,x
Cc1ccc(C(=O)COC(=O)C(C)N2C(=O)C3C4CCC(C4)C3C2=O)cc1C (centres undefined),-1,14,-2,8,1,x,x
O=C(CCCn1c(SCC(=O)NCCc2ccccc2)nc2ccccc2c1=O)NCC1CCCO1 (centres undefined),-2,8,-2,5,-1,x,x
COc1ccc(C(=O)c2c[nH]c(C(=O)NCc3cccs3)c2)cc1,-2,9,-2,5,1,x,x
CCCc1ccc(C(=O)NNc2cccc(C)c2)cc1,-7,44*,-9,0,0,25,14
COc1ccc(C#Cc2c(-c3ccccc3)n(-c3ccccc3)c3ccc(CO)cc23)cc1,-1,15,-3,-7,-2,x,x
CCOC(=O)c1c(N)ssc1=S,-1,35*,-6,23,0,20,-11
O=C(O)c1ccccc1C(=O)OCCCc1ccncc1,9,17,-3,-26,-1,x,x
O=C(COC(=O)c1cccnc1)c1ccc(Cl)c(Cl)c1,-6,57*,-10,7,1,-150,-11
O=C(COC(=O)CCOc1ccccc1)NCCc1ccccc1,-1,11,-2,4,-1,x,x
CC1(C)CC(=O)CC(C2(O)C(=O)N(Cc3ccccc3)c3ccccc32)O1 (centres undefined),-6,34*,-6,16,0,20,9
O=C(COC(=O)c1cnccn1)c1ccc(Cl)c([N+](=O)[O-])c1,-6,81*,-15,13,-1,-113,-46
CSc1nnc(C)c(/C=C/NOCc2ccc(Cl)cc2)n1,-1,44*,-9,16,-1,-95,2
O=C(CCC(=O)NCc1ccccc1)NCc1ccccc1,1,6,-1,-34,0,x,x
Cc1nnc(SCc2nnc(-c3cccs3)o2)s1,-5,15,-3,11,0,x,x
CC(=O)C1=C(c2ccccc2)N(C(C)=O)n2c(C)nnc2S1,-2,86*,-17,5,0,16,12
CCOc1ccccc1/C=C(/C#N)C(N)=O,-1,6,-1,3,1,x,x
CCS(=O)(=O)c1nc(S(=O)(=O)c2ccc(C)cc2)c(N2CCOCC2)s1,11*,-3,0,17,0,x,x
COc1ccc(-c2cccc3c2NC(=O)C3=O)cc1OC,-3,64*,-11,8,x,42*,16
Cc1ccc(C(=O)COC(=O)CCC(=O)NC2CCCCC2)cc1[N+](=O)[O-],-6,47*,-9,32,0,35*,16
COc1ccc(N2COC3c4cccc5cccc(c45)C32)cc1 (centres undefined),-4,50*,-9,9,0,-267,-58
Cc1cc(C)nc(-n2nc(C)c(C3(O)C(=O)Nc4ccc(F)cc43)c2N)n1 (centres undefined),-10,62*,-14,17,0,53*,8
